This is an account of results in PubChem BioAssay.

The term inhibition denotes the relative decrease from the control value, in per cent.

A short description of assay [1]: antimalarial activity against Dd2 strain (AID 2302;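 active means growth inhibition above 50% at the single 2 µM test dose, taken to imply half-maximal potency below 2 µM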;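 further: 0% = DMSO untreated growth and 100% = chloroquine plus artemisinin killed control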). Particulars: P. falciparum Dd2 in RBCs, LDH growth readout, 72 h; at 2 µM; active compounds read high.
The nature of assay [2]: HepG2 cytotoxicity, primary screen, cytotoxicity control for P. falciparum antimalarial project, cell-based, ATP luminescence (AID 2303;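 active means inhibition above 50%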;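 further: 0% = DMSO wells and 100% = digitonin-killed cells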). Conditions: HepG2 viability, 24-48 h, at 10 µM, active compounds read high.
Assay [3] concerns the target L-lactate dehydrogenase (Plasmodium falciparum (isolate CDC / Honduras)) (UniProt Q27743). Description: PfLDH activity inhibition – cell lysate, 3D7 strain, counter-screen for P. falciparum growth inhibition project (AID 2304).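 Further: 0% = vehicle and 100% = reference inhibitor.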 Conditions: P. falciparum 3D7 crude extract, LDH APAD/NBT absorbance; at 2 µM; active compounds read high. For orientation: Counterscreens check selectivity or assay interference.

Assay [4] is described as follows: inhibition of 3D7 malaria parasite growth – strain 3D7 (AID 2306).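 Further: 0% = DMSO wells and 100% = chloroquine plus artemisinin control wells.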 Particulars: P. falciparum 3D7 erythrocytic growth, LDH absorbance, 72 h; at 2 µM; active compounds read high.
In assay [5] the target is Calcium-dependent protein kinase 1 (Plasmodium falciparum (isolate 3D7)) (UniProt P62344). Nature of the assay: PfCDPK1 kinase inhibitors, biochemical, TCAMS library (AID 1159585; cut-off not given, nearly all actives have IC50 up to about 0.98 µM;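 further: inhibitors leave more ATP so luminescence rises with inhibition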). Conditions: recombinant PfCDPK1, Kinase-Glo ATP depletion luminescence. On the technique in general: In Kinase-Glo more light means more ATP remaining.
Assay [6] addresses Plasmodium falciparum protein kinase 6 (PK6, PF3D7_1337100) (UniProt Q8IDW1). Description: PfPK6 kinase inhibitors, biochemical, TCAMS library (AID 1159586). Particulars: recombinant PfPK6, Kinase-Glo ATP depletion luminescence.
For assay [7], the target named is Protein kinase 7 (PK7), Plasmodium falciparum 3D7 (PF3D7_0213400) (UniProt Q7YTF7). Description: inhibition of Plasmodium PK7 catalytic activity – biochemical, TCAMS antimalarial set, Kinase-Glo luminescence (AID 1159587). Conditions: recombinant PfPK7, Kinase-Glo ATP depletion luminescence.
Assay [8] concerns the target Calcium-dependent protein kinase 4 (Plasmodium falciparum (isolate 3D7)) (UniProt Q8IBS5). Description: PfCDPK4 kinase inhibitors, biochemical, TCAMS library (AID 1159588; cut-off not given, nearly all actives have IC50 up to about 0.91 µM). Particulars: recombinant PfCDPK4, Kinase-Glo ATP depletion luminescence.

Unmarked numbers belong to inactive results. For some of these results: Potency and affinity values are given separately. Calls of active or inactive are those of the source. Unless noted, how the calls were made is not given here.

Protein kinase 7 (PK7), Plasmodium falciparum 3D7 (PF3D7_0213400), sequence (Q7YTF7 1-343): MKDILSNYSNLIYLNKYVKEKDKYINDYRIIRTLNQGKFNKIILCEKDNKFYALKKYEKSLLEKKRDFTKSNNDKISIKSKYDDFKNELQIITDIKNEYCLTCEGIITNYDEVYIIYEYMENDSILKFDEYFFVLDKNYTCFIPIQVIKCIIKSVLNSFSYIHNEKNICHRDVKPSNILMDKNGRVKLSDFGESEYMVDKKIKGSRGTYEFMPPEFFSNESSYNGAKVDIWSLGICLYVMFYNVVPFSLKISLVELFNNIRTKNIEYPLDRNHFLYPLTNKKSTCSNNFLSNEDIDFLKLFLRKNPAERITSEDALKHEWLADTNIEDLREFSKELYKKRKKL
Plasmodium falciparum protein kinase 6 (PK6, PF3D7_1337100), sequence (Q8IDW1 1-305): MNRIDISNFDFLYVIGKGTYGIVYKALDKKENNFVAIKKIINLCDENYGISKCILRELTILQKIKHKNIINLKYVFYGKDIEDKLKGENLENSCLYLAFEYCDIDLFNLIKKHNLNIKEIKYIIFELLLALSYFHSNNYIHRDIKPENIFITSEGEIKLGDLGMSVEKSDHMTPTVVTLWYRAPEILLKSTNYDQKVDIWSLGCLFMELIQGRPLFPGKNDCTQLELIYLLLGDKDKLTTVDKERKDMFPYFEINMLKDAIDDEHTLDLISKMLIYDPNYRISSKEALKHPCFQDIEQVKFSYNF
Calcium-dependent protein kinase 4 (Plasmodium falciparum (isolate 3D7)), sequence (Q8IBS5 whole entry, looked up): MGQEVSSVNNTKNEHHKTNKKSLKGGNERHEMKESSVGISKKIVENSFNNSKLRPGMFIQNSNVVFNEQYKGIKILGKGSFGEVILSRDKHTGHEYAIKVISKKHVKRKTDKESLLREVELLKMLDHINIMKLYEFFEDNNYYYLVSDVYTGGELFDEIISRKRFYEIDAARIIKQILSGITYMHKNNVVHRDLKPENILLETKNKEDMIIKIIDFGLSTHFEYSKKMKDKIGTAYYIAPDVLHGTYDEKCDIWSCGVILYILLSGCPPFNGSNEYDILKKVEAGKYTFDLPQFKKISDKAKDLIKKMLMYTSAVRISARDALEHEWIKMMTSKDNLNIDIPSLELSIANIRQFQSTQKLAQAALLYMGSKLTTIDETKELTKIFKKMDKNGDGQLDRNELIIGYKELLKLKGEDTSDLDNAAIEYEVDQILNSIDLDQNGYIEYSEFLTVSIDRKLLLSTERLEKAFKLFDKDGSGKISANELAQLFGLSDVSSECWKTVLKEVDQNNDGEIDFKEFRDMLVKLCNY
Calcium-dependent protein kinase 1 (Plasmodium falciparum (isolate 3D7)), sequence (P62344 whole entry, looked up): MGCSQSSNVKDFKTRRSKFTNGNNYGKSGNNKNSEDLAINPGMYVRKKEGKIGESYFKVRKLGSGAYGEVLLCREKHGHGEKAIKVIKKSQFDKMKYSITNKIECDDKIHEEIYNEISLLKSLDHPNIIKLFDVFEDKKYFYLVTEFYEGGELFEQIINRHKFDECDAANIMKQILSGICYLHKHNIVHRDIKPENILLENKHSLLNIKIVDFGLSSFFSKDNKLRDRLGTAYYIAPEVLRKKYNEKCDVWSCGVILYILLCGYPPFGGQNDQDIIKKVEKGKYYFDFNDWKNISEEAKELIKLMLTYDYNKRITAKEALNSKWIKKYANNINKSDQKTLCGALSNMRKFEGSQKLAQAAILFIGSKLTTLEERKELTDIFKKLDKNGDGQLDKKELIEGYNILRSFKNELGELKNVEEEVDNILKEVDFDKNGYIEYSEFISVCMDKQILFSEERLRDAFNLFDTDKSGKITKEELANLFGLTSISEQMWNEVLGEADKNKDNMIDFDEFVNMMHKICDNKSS
L-lactate dehydrogenase (Plasmodium falciparum (isolate CDC / Honduras)), sequence (Q27743 whole entry, looked up): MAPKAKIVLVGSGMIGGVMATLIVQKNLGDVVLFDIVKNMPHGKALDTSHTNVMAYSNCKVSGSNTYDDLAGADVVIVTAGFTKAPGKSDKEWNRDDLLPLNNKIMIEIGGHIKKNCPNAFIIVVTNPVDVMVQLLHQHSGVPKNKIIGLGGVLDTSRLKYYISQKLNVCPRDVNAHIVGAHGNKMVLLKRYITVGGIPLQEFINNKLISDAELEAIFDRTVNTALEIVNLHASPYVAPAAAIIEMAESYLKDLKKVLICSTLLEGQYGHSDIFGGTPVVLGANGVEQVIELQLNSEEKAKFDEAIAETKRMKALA

Turning to `COc1ccc(CCN(C)CCCCNC(=O)c2ccc(NC(=O)c3ccc(Cl)cc3)cc2)c(OC)c1`, the growth inhibition in assay [1] is 0%; in assay [4] it was 87% (active). The values for the inhibition in assay [2] and in assay [3] were 12% and 4%, respectively. In addition, the outcome in assay [5], in assay [6], in assay [7] and in assay [8] was inactive.

Take `O=C(Nc1cccc(OC2CCN(Cc3ccsc3)CC2)c1)c1ccc(C(F)(F)F)cc1`: the values for the growth inhibition in assay [1] and in assay [4] were 5% and 98% (active), respectively. For the same molecule, the inhibition was 25% in assay [2] and -2% in assay [3]. Besides, the outcome in assay [5], in assay [6], in assay [7] and in assay [8] was inactive.

With `CCCCOc1c(CNCCCCCCNCc2ccc3ccccc3c2OCCCC)ccc2ccccc12`, the growth inhibition in assay [1] is 89% (active); in assay [4] it was 96% (active). The inhibition is 99% (active) in assay [2] and 7% in assay [3]. The outcome in assay [5], in assay [6], in assay [7] and in assay [8] was inactive.

On to `CCc1ccccc1N=C1c2c(cccc2[N+](=O)[O-])C(=O)C1C(C)=O` (stereo not given), for which the figures for the growth inhibition in assay [1] and in assay [4] were 96% (active) and 99% (active), respectively. Also, the inhibition was -6% in assay [2] and 4% in assay [3]. In addition, the result in assay [5], in assay [6], in assay [7] and in assay [8] was inactive.

Consider `CN1CCN(c2ccc(Nc3nc(N)c4ccn(C5CCC5)c4n3)cc2)CC1`, for which the figures for the growth inhibition in assay [1] and in assay [4] were 47% and 93% (active), respectively. Moreover, the values for the inhibition in assay [2] and in assay [3] were -3% and 2%, respectively. Besides, the outcome in assay [5], in assay [6], in assay [7] and in assay [8] was inactive.

For the molecule `CC1CCCCN1CCCNC(=O)c1cccc(-c2cc3cc(Cl)c(Cl)cc3[nH]2)c1` (stereo not given), the growth inhibition was 7% in assay [1] and 94% (active) in assay [4]. Further, the inhibition in assay [2] is 22%; in assay [3], -2%. The result in assay [5], in assay [6], in assay [7] and in assay [8] was inactive.

Turning to `O=C(NCc1cccc(CN2CCOCC2)c1)c1cc(Br)cc(N2CCN(c3ccncc3)CC2)c1`, the growth inhibition in assay [1] was 29%; in assay [4], 99% (active). Besides, the inhibition in assay [2] is 25%; in assay [3] it was -2%. The outcome in assay [5], in assay [6], in assay [7] and in assay [8] was inactive.

On to `O=C(NC1CCN(Cc2ccccc2O)C1)c1ccc(-c2ccccc2)cc1` (stereo not given), for which the growth inhibition is 25% in assay [1] and 99% (active) in assay [4]. The inhibition in assay [2] is -5%; in assay [3], 4%. Besides, the result in assay [5], in assay [6], in assay [7] and in assay [8] was inactive.

As for `CC(=O)c1c(Nc2c(C)cc(C)cc2C)oc(C)cc1=O`, the growth inhibition in assay [1] is 83% (active); in assay [4] it was 95% (active). For the same molecule, the inhibition in assay [2] and in assay [3] was 7% throughout. The result in assay [5], in assay [6], in assay [7] and in assay [8] was inactive.

As to `O=C(NCCOc1ccccc1)[C@H](Cc1ccccc1)Nc1ccnc(NCC2CCCCC2)n1`, the growth inhibition in assay [1] was 73% (active); in assay [4] it was 96% (active). Moreover, the inhibition in assay [2] was 80% (active); in assay [3], 5%. Besides, the result in assay [5], in assay [6], in assay [7] and in assay [8] was inactive.

Take `CCN(CCNS(C)(=O)=O)c1ccc(N)c(C)c1`: the figures for the growth inhibition in assay [1] and in assay [4] were 11% and 91% (active), respectively. In addition, the inhibition in assay [2] and in assay [3] was -4% in each case. Also, the result in assay [5], in assay [6], in assay [7] and in assay [8] was inactive.

As to `COc1cc2nc(NCc3ccc(S(N)(=O)=O)cc3)nc(Nc3ccc(Oc4ccccc4)cc3)c2cc1OC`, the growth inhibition in assay [1] was 100% (active); in assay [4], 101% (active). The values for the inhibition in assay [2] and in assay [3] were 14% and -3%, respectively. For the same molecule, the result in assay [5], in assay [6], in assay [7] and in assay [8] was inactive.

Take `CCOc1cc(CC)ccc1C1CCN(CCN2CCC(CNC(=O)c3ccc(-c4ccc(C#N)cc4)cc3)CC2)CC1`: the figures for the growth inhibition in assay [1] and in assay [4] were 100% (active) and 89% (active), respectively. For the same molecule, the figures for the inhibition in assay [2] and in assay [3] were 53% (active) and 5%, respectively. The outcome in assay [5], in assay [6], in assay [7] and in assay [8] was inactive.

In the case of `CCCCN(CCCC)CCOc1cc2c(cc1OC)CCN2C(=O)/C=C/c1ccccc1Cl`, the growth inhibition in assay [1] is 31%; in assay [4], 87% (active). The inhibition was 13% in assay [2] and 0% in assay [3]. Also, the result in assay [5], in assay [6], in assay [7] and in assay [8] was inactive.

On to `COc1ccc(Nc2nccc(N3CCC(NC(=O)C(C)c4ccc(Cl)cc4)CC3)n2)cc1` (stereo not given), for which the growth inhibition in assay [1] is 52% (active); in assay [4] it was 94% (active). Further, the inhibition in assay [2] is 18%; in assay [3], -2%. The outcome in assay [5], in assay [6], in assay [7] and in assay [8] was inactive.

Turning to `CCCC(CCC)n1ccc2c3c(N)nc(N)nc3ccc21`, the values for the growth inhibition in assay [1] and in assay [4] were 97% (active) and 98% (active), respectively. Also, the figures for the inhibition in assay [2] and in assay [3] were 66% (active) and -2%, respectively. The outcome in assay [5], in assay [6], in assay [7] and in assay [8] was inactive.

Consider `COc1ccc(O)c(C(=O)c2cc(C(=O)NCCc3ccccc3)c(=O)n(CCc3ccccc3)c2)c1`, for which the growth inhibition in assay [1] is 18%; in assay [4], 97% (active). Moreover, the inhibition in assay [2] was 11%; in assay [3], -2%. Also, the outcome in assay [5], in assay [6], in assay [7] and in assay [8] was inactive.

Consider `CN(CCCNCc1cccc2ccccc12)CCCNCc1cccc2ccccc12`, for which the values for the growth inhibition in assay [1] and in assay [4] were 94% (active) and 100% (active), respectively. The inhibition was 93% (active) in assay [2] and -3% in assay [3]. Also, the outcome in assay [5], in assay [6], in assay [7] and in assay [8] was inactive.

Consider `COc1ccc(NC(=O)NC2CCN(CCCOc3cc(C)nc4ccccc34)CC2)cc1OC`, for which the growth inhibition was 9% in assay [1] and 97% (active) in assay [4]. Also, the inhibition in assay [2] is 3%; in assay [3], 2%. Besides, the outcome in assay [5], in assay [6], in assay [7] and in assay [8] was inactive.

As for `CNC(=O)C1Cc2c([nH]c3ccc(Cl)cc23)C2(CCN(CCc3ccccc3)CC2)N1` (stereo not given), the figures for the growth inhibition in assay [1] and in assay [4] were 16% and 98% (active), respectively. For the same molecule, the inhibition in assay [2] was 2%; in assay [3], -2%. Further, the outcome in assay [5], in assay [6], in assay [7] and in assay [8] was inactive.
